Reference: PubChem BioAssay (NCATS)
Results filed as inconclusive are left out. Calls of active or inactive are those of the source. Calls follow the shape of the dose curve; as a rule, active = well fitted curve in the direction sought with a large enough effect; inconclusive = small, poorly fitted or top-dose-only effect, or another doubt; inactive = no such curve, though single readings can be large; an effect the other way counts as inactive or inconclusive.

How the values were obtained:
[1] = qHTS of pediatric cancer cell lines to identify multiple opportunities for drug repurposing: Primary screen for SJ-GBM2 cells (AID 1347091)
Summary of the method: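 Viability measured as metabolically active cells via CellTiter-Glo luminescence following 48 hours of compound exposure, 11-point dilutions in confirmatory testing. 500-1,000 cells/well plated 5 hours before dosing; controls were DMSO and 2.3 µM bortezomib.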

[2] = qHTS of pediatric cancer cell lines to identify multiple opportunities for drug repurposing: Primary screen for A673 cells (AID 1347092); also: nearly all actives have a fitted effect of over 45% in size
Summary of the method: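 Cell viability of A673 measured by CellTiter-Glo ATP luminescence after 48 hours compound exposure. Dilution series spanned 0.78 nM to 46 µM (MIPE, 11-point) or 0.59 nM to 46 µM (NPC, 8-point); bortezomib 2.3 uM positive control.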

[3] = qHTS of pediatric cancer cell lines to identify multiple opportunities for drug repurposing: Primary screen for SK-N-MC cells (AID 1347093)
Summary of the method: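 Metabolically active cells were quantified by ATP-dependent luminescence (CellTiter-Glo, 15 min at room temperature) following 48 h treatment. Cells had been plated at 500-1,000 per well and settled for 5 h beforehand.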

[4] = qHTS of pediatric cancer cell lines to identify multiple opportunities for drug repurposing: Primary screen for NB-EBc1 cells (AID 1347095)
Summary of the method: (§1)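 Phenotypic viability qHTS, 48 h compound exposure, CellTiter-Glo luminescence read-out; multi-concentration dosing so that potency and efficacy derive directly from the primary screen's curves.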

[5] = qHTS of pediatric cancer cell lines to identify multiple opportunities for drug repurposing: Primary screen for SK-N-SH cells (AID 1347098); also: nearly all actives have a fitted effect of over 65% in size
Summary of the method: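 Cells (500-1,000/well) rested 5 h, then received compounds for 48 h; metabolically active cells were measured by CellTiter-Glo luminescence. Final concentrations spanned up to 46 µM (MIPE, 11-point) or 0.59 nM-46 µM (NPC, 8-point) in primary screens, 11-point in follow-ups.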

[6] = qHTS of pediatric cancer cell lines to identify multiple opportunities for drug repurposing: Primary screen for NB1643 cells (AID 1347099); also: nearly all actives have a fitted effect of over 50% in size
Summary of the method: as §1

[7] = qHTS of pediatric cancer cell lines to identify multiple opportunities for drug repurposing: Primary screen for LAN-5 cells (AID 1347100)
Summary of the method: (§2)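 Viability after 48 h compound treatment at 37C, 500-1,000 cells/well, read as ATP luminescence with CellTiter-Glo. Primary screens used 11-point (MIPE, 0.78 nM-46 µM) or 8-point (NPC, 0.59 nM-46 µM) final concentrations; follow-up screens used 11-point dilutions.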

[8] = qHTS of pediatric cancer cell lines to identify multiple opportunities for drug repurposing: Primary screen for Saos-2 cells (AID 1347097); also: nearly all actives have a fitted effect of over 40% in size
Summary of the method: as §1

[9] = qHTS of pediatric cancer cell lines to identify multiple opportunities for drug repurposing: Primary screen for BT-37 cells (AID 1347094)
Summary of the method: as §1

[10] = qHTS of pediatric cancer cell lines to identify multiple opportunities for drug repurposing: Primary screen for U-2 OS cells (AID 1347096); also: nearly all actives have a fitted effect of over 50% in size
Summary of the method: as §2

Measured: Potency
Potency is read from the fitted curve at half-maximal effect.

NS(=O)(=O)OC[C@@H]1C[C@@H](n2ccc3c(N[C@H]4CCc5ccccc54)ncnc32)C[C@H]1O
inactive: [5]
active: [1] 0.296 µM | [2] 0.148 µM | [3] 0.0935 µM | [4] 0.132 µM | [6] 6.62 µM | [7] 0.833 µM

COc1cc(OC)c(C=CS(=O)(=O)Cc2ccc(OC)c(NCC(=O)O)c2)c(OC)c1
active: [1] 0.166 µM | [2] 0.148 µM | [3] 0.0935 µM | [4] 0.187 µM | [8] 0.059 µM | [5] 7.64 µM | [7] 0.148 µM

COc1cc(CCc2cc(NC(=O)c3ccc(N4C[C@@H](C)N[C@@H](C)C4)cc3)n[nH]2)cc(OC)c1
active: [1] 13.2 µM | [2] 14.8 µM | [9] 27.3 µM | [4] 14.8 µM | [10] 23.5 µM | [8] 5.9 µM | [5] 6.07 µM | [7] 4.18 µM

CN(C)CCN1C(=O)c2cccc3cc(N)cc(c23)C1=O
active: [1] 14.8 µM | [2] 14.8 µM | [9] 6.85 µM | [4] 1.87 µM | [5] 21.5 µM | [6] 18.7 µM | [7] 2.96 µM

Cn1cc(-c2ccc3ncc(Cc4ccc5ncccc5c4)n3n2)cn1
inactive: [2] | [9] | [4] | [10] | [5] | [6] | [7]
active: [1] 0.0093 µM

Cn1cc(C2=C(c3c4n(c5ccccc35)CCC(CN)C4)C(=O)NC2=O)c2ccccc21 (centres undefined)
active: [1] 14.8 µM | [2] 5.9 µM | [9] 27.3 µM | [4] 18.7 µM | [8] 18.7 µM | [5] 24.1 µM | [6] 26.4 µM

COc1cc(OC)c(NC(=O)Nc2cc(C)on2)cc1Cl
inactive: [1] | [2] | [9] | [4] | [10] | [8] | [5] | [7]

CON=C(C(=O)N[C@@H]1C(=O)N2C(C(=O)O)=C(CSC(=O)c3ccco3)CS[C@H]12)c1csc(N)n1
active: [5] 13.6 µM
inactive: [1] | [4] | [10] | [8] | [7]

CCC[C@H]1C[C@H](C(=O)N[C@@H]([C@@H]2O[C@@H](SC)[C@@H](O)[C@@H](O)[C@@H]2O)[C@H](C)Cl)N(C)C1
inactive: [2] | [3] | [9] | [4] | [10] | [8] | [5] | [6]

C#CCC(Cc1cnc2nc(N)nc(N)c2n1)c1ccc(C(=O)N[C@@H](CCC(=O)O)C(=O)O)cc1 (some centres undefined)
inactive: [10] | [8]
active: [2] 0.0296 µM | [3] 0.0235 µM | [9] 0.0544 µM | [4] 0.372 µM

CCCc1nc(C(C)(C)O)c(C(=O)O)n1Cc1ccc(-c2ccccc2-c2nn[nH]n2)cc1
inactive: [1] | [2] | [9] | [10] | [8] | [7]

CC(=O)O[C@@]12CO[C@H]1C[C@H](O)[C@@]1(C)C(=O)[C@H](O)C3=C(C)[C@@H](OC(=O)C(O)[C@@H](NC(=O)OC(C)(C)C)c4ccccc4)C[C@@](O)([C@@H](OC(=O)c4ccccc4)[C@@H]21)C3(C)C (some centres undefined)
inactive: [10] | [5]
active: [1] 23.5 µM | [3] 0.001 µM

CC(C(C)N1CC(=O)NC(=O)C1)N1CC(=O)NC(=O)C1 (centres undefined)
active: [1] 0.743 µM | [3] 0.743 µM | [4] 0.264 µM | [7] 0.743 µM
inactive: [10] | [5]

C[C@]12C=CC(=O)N[C@@H]1CC[C@H]1[C@H]3CC[C@@H](C(=O)Nc4cc(C(F)(F)F)ccc4C(F)(F)F)[C@@]3(C)CC[C@@H]12
inactive: [3] | [9] | [10] | [5] | [7]
active: [1] 14.8 µM

CC[C@H]1OC(=O)[C@H](C)[C@@H](O[C@H]2C[C@@](C)(OC)[C@@H](O)[C@H](C)O2)[C@H](C)[C@@H](O[C@@H]2O[C@H](C)C[C@H](N(C)C)[C@@H]2O)[C@](C)(OC)C[C@@H](C)C(=O)[C@H](C)[C@@H](O)[C@]1(C)O
inactive: [1] | [2] | [9] | [10] | [7]

CC[C@H]1OC(=O)[C@H](C)[C@@H](O[C@H]2C[C@@](C)(OC)[C@@H](O)[C@H](C)O2)[C@H](C)[C@@H](O[C@@H]2O[C@@H](C)C[C@H](N(C)C)[C@@H]2O)[C@](C)(O)C[C@@H](C)C(=O)[C@H](C)[C@@H](O)[C@]1(C)O
inactive: [1] | [9] | [10] | [5] | [7]

CCn1c(=O)c2c(nc(C=Cc3ccc(OC)c(OC)c3)n2C)n(CC)c1=O
inactive: [1] | [9] | [4] | [10] | [8] | [7]
active: [3] 18.7 µM

CC(C)(O)CC[C@@H](O)[C@](C)(O)[C@H]1CC[C@@]2(O)C3=CC(=O)[C@@H]4C[C@@H](O)[C@@H](O)C[C@]4(C)[C@@H]3CC[C@]12C
inactive: [1] | [9] | [4] | [10] | [8] | [7]

O=C(Nc1nnc(-c2ccco2)o1)c1cc(-c2ccccc2)nc2ccccc12
active: [1] 7.43 µM | [3] 11.8 µM | [9] 27.3 µM | [4] 8.33 µM | [5] 30.4 µM | [6] 10.5 µM | [7] 20.9 µM

CC(=O)ON=C1C(c2c(O)[nH]c3cc(Br)ccc23)=Nc2ccccc21
active: [1] 2.96 µM | [3] 0.0118 µM | [9] 6.11 µM | [4] 5.26 µM | [6] 16.6 µM
